# Only some compounds are listed: those with a hit (about 4.3% of all), similar ones and a draw of the others.
# FGF22 binding: FGF22 (human) thermal shift binding. activity (Tm shift, normalised), % at 9.99 µM. 1.5% of 340,000 active. recombinant FGF22 thermal shift, SYPRO orange fluorescence; percent of sucrose octasulfate shift, DMSO zero. Q9HCT0;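 active = mean Tm shift, scaled 0 neutral to 100 positive control, at about 1.3% or above, every replicate too, limit read from the data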
# MITF act: increases MITF-driven TRPM1 promoter luciferase signal | 0.75% of 300,000 active | SK-MEL-5 TRPM1-promoter luciferase, 24 h; % of positive control, neutral wells = 0 | activation, % at 12.5 µM;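 active = mean activation of at least 80% with every replicate also reaching 80%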;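 note: 0% = neutral control wells and 100% = parthenolide positive control wells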
# SMARCA2 activ: SMARCA2 function activation, primary screen; MG213 cells, MMTV-luciferase reporter, dexamethasone, overnight; activation, % at 9.1 µM; 1% of 370,000 active; in the data active = activation above about 7.8%;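 note: 0% = vehicle wells and 100% = reference activator wells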
# AF4-AF9 inh: MLL-AF4/AF9 protein interaction inhibition; P42568; AlphaScreen, biotin-AF4 peptide binding to FLAG-AF9; inhibition, % at 10 µM; 0.47% of 350,000 active; AID 651704;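 active = every replicate reaching a set inhibition limit, whatever the replicate mean, cut at about 25% in these data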;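 note: 0% = plate neutral control median and 100% = total signal loss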
# Target sequence (P42568 whole entry, looked up): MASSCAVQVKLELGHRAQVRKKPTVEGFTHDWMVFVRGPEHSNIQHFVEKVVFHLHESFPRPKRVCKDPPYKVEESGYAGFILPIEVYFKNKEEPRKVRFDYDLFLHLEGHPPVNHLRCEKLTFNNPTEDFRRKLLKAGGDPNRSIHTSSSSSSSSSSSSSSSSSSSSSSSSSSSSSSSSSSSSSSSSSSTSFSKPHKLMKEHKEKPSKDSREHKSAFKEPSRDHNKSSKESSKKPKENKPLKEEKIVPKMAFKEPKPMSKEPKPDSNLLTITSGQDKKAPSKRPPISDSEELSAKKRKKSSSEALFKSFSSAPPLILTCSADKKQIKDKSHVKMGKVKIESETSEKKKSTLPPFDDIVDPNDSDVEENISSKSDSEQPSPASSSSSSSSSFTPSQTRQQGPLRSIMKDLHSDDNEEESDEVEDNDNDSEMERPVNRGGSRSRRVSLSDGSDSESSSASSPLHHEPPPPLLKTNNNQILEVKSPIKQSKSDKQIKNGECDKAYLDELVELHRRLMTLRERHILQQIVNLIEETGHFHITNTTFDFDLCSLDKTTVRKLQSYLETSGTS
# esBAF inh: SWI/SNF esBAF complex inhibition; mouse ES cells, Bmi1-luciferase knock-in reporter, 24 h; 100% = twice the neutral-well signal; reporter increase, % at 12.5 µM; 2% of 350,000 active; AID 602393; in the data active = activation above about 40%;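 note: 0% = median of the plate's neutral control wells and 100% = double that signal; a rise in the Bmi1 reporter signal indicates esBAF inhibition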
# Wnt act: activates Wnt/beta-catenin signaling in a reporter cell assay. 1.2% of 300,000 active. activator, plate reader. AID 743398. activation, % at 9.35 µM; in the data active = activation above about 30%, passing the limit was not always enough;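 note: 0% = neutral control wells and 100% = positive control wells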
# SMARCA2 act conf: SMARCA2 activation, confirmation screen | shares compounds with SMARCA2 activ | MG213 cells, MMTV-luciferase with dexamethasone, luminescence, overnight; MG213 cells expressing E1A, Rb sequestered; DMSO wells 0%, reference activator 100% | activation, % at 9.1 µM | 30% of 3,500 active | AID 652260;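 active = activation above its plate's cutoff, the mean activation of tested wells plus 3 SD, cut at about 7.9% in these data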
# VP16 Luc act: GAL4-VP16 reporter activation counter-screen | 41% of 3,500 active | activation, % at 9.1 µM | HEK293 GAL4-VP16 pG5luc reporter, luciferase luminescence; scaled: DMSO wells 0%, SAHA wells 100% | shares compounds with SMARCA2 activ;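 active = activation above the solvent-only control well mean plus 3 SD, averaged across control plates, cut at about 5.2% in these data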
# Numbers without * were called inactive; x = not tested or not shown.
SMILES,FGF22 binding,MITF act,SMARCA2 activ,AF4-AF9 inh,esBAF inh,Wnt act,SMARCA2 act conf,VP16 Luc act
COc1cc2nc(CN3CC=C(c4ccccc4)CC3)[nH]c(=O)c2cc1OC,-0.2,-1.4,14.4*,-30.2,-6.9,2.0,7.0,-1.2
CN(C)C(=O)Oc1cccc(-c2cn3cc(Cl)ccc3n2)c1,x,48.2,26.3*,x,37.6,15.1,17.5*,6.3*
COC(=O)[C@@H]1[C@@H](CO)[C@@H]2Cn3c(ccc(/C=C/c4ccccc4)c3=O)[C@H]1N2CC1CCCC1,0.0,x,x,-45.1,6.2,x,x,x
N#CC1c2ccccc2-n2nncc2CN1C(=O)c1cccnc1 (stereo not drawn),x,x,-1.9,x,x,x,x,x
CN(C)P(=O)(C(Cl)=C(N1CCCCC1)N1CCCCC1)N(C)C,0.4,7.4,18.7*,4.9,-4.6,-0.1,39.5*,-1.7
O=c1[nH]c(=S)[nH]c(O)c1N=Nc1ccc(S(=O)(=O)N2CCc3ccccc32)cc1,-0.2,-62.5,14.4*,6.8,x,4.6,11.5*,-0.5
CC1CCN(CC(=O)c2ccc3c(c2)OCCO3)CC1,0.2,49.7,8.0*,2.2,3.7,0.5,7.2,9.6*
C[C@@H]1CN([C@H](C)CO)C(=O)c2c(c3ccccc3n2C)-c2ccccc2CO[C@H]1CN(C)C(=O)Oc1ccccc1,-0.7,x,x,3.3,x,x,x,x
CC1CCCN(CC(=O)c2ccc(Cl)c(Cl)c2)C1 (stereo not drawn),-0.1,-1.0,-1.1,1.1,x,-1.0,x,x
NC(Cc1ccccc1)c1csc(Nc2ccccn2)n1 (stereo not drawn),0.0,x,13.1*,4.7,x,20.0,8.2*,-0.2
O=C(c1ccccc1F)N1CCC2(CC1)OCCO2,0.0,1.6,-1.9,-1.9,1.0,0.8,x,x
O=C(O)[C@@H]1[C@@H](CO)[C@@H]2Cn3c(ccc(-c4ccccc4)c3=O)[C@H]1N2CC1CCCCC1,0.0,x,x,3.8,-6.0,x,x,x
CC=Cc1ccc2n(c1=O)C[C@H]1[C@H](CO)[C@@H](C(=O)OC)[C@@H]2N1S(=O)(=O)c1ccccc1C (mixture of isomers),0.2,x,x,1.4,2.5,x,x,x
O=C(c1cc(S(=O)(=O)N2CCCCC2)ccc1F)N1CCC2(CC1)OCCO2,0.1,-1.2,8.1*,5.0,-4.9,-2.4,-4.9,0.3
O=c1[nH]c(=S)[nH]c(O)c1N=Nc1ccc(SC(F)F)cc1,-0.2,17.0,11.1*,-5.4,-37.5,29.0,12.0*,10.0*
COC(=O)[C@@H]1[C@@H](CO)[C@@H]2Cn3c(ccc(-c4ccccc4F)c3=O)[C@H]1N2C(=O)C1CC1,0.1,x,x,-0.2,-4.9,x,x,x
O=C(O)[C@@H]1[C@@H](CO)[C@@H]2Cn3c(ccc(C4=CCCCC4)c3=O)[C@H]1N2CCc1ccccc1,x,x,x,-0.8,0.1,x,x,x
COC(=O)[C@H]1[C@H](CO)[C@H]2Cn3c(ccc(-c4ccccc4F)c3=O)[C@@H]1N2C(=O)C1CC1,0.0,x,x,-0.2,3.3,x,x,x
COc1cccc(-c2ccc3n(c2=O)C[C@H]2[C@H](CO)[C@@H](C(=O)O)[C@@H]3N2Cc2ccccc2F)c1,x,x,x,x,2.4,x,x,x
COc1cc(C)c(CN2CC=C(c3ccc(F)cc3)CC2)cc1C,0.0,4.8,-1.7,2.7,9.4,-0.2,x,x

# Compound activity: PubChem, several laboratories
